Screening results (PubChem BioAssay)
Rows were chosen to be rich in hits. Some 7.2% of all compounds tested hit in one or more screens of this group.
HCV inh – qHTS Assay for Inhibitors of Hepatitis C Virus (HCV). Huh7.5.1 HCVcc-Cre infection, luciferase reporter, 44 h. Potency, µM (doses to about 41.8 µM), for inactives: at the top dose activity change, negative = inhibition, most hits filed as inhibitors. actives 3.4% (n = 340,000). AID 651820, 2012
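Infectious HCV cell culture screen: compound-treated cells (1,000/well, pre-plated 4 h) are infected with HCVcc-Cre at roughly 0.5 moi and grown 44 h. Infection is quantified by luciferase signal after 15 min substrate incubation at room temperature.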
MARV entry inh – qHTS for inhibitors of binding or entry into cells for Marburg Virus; AID 540276, 2011; Marburg virus pseudotyped entry inhibition, cell reporter; Potency, µM (doses to about 37.8 µM), for the others: at the top dose activity change, negative = inhibition, actives largely listed as inhibitors; actives 1.8% (n = 300,000); calls by dose curve; tested in HEK293 cells
Sm TGR block – qHTS Assay for the Inhibitors of Schistosoma Mansoni Peroxiredoxins. Potency, µM (top dose mostly 114 µM), inactives show at the highest dose activity change, negative = inhibition, most hits filed as inhibitors. Schistosoma mansoni thioredoxin glutathione reductase (TGR), Q962Y6. actives 3% (n = 360,000). purified TGR, DTNB reduction, TNB absorbance 405 nm; also: nearly all actives have a fitted effect of over 60% in size
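First, TGR (20 nM dispensed) and NADPH were mixed with compound. Second, a 15 min room-temperature incubation followed. Third, further NADPH and then DTNB were added to start the reaction. Finally, TNB absorbance was monitored kinetically.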
FMDV inh – High Throughput Screening for Foot and Mouth Disease Virus Antivirals; FMDV antiviral cell-based qHTS; Potency, µM (highest dose often 57.9 µM), for inactives: at the top dose activity change, negative = inhibition, actives largely listed as inhibitors; actives 1.2% (n = 410,000); calls by dose curve; tested in HEK293T cells; also: read-out not given here; nearly all actives have a fitted effect of over 45% in size
LASV entry inh – qHTS for Inhibitors of binding or entry into cells for Lassa Virus; actives 1.2% (n = 300,000); Lassa virus pseudotype entry inhibition, cell reporter; Potency, µM (series often up to 37.9 µM), inactives show at the highest dose activity change, negative = inhibition, most hits filed as inhibitors; calls by dose curve; tested in HEK293 cells; also: nearly all actives have a fitted effect of over 50% in size
RE007 growth inh – qHTS Assay for Inhibitors of the HIV-1 protein Vpr. S. pombe RE007 Vpr strain, BacTiter-Glo ATP luminescence, 24 h. actives 0.21% (n = 360,000). Potency, µM (highest dose often 92.2 µM), for the others: at the top dose activity change, negative = less growth, usual class: inhibitors; active = well fitted falling curve with a large enough effect; inconclusive = small, poorly fitted or top-dose-only effect; inactive = no such curve, though single readings can be large or run the other way; also: nearly all actives have a fitted effect of over 50% in size
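Fission yeast RE007 carrying one integrated HIV-1 vpr copy, seeded at OD 0.01 in PMG+AL medium with 23 nL pinned compound. Grown 24 h at 30 degrees; viability read by BacTiter-Glo luminescence after 5 min.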
The depositor's hits bear a star; ? = inconclusive; / = no result given; [ ] = dose if it differs, or a comment. Unless noted, calls follow the shape of the dose curve; as a rule, active = well fitted curve in the direction sought with a large enough effect; inconclusive = small, poorly fitted or top-dose-only effect, or another doubt; inactive = no such curve, though single readings can be large; an effect the other way counts as inactive or inconclusive. % is scaled to controls: 0 for no effect and ±100 for the full control effect; potency is read from the fitted curve at half-maximal effect.

SMILES	HCV inh	MARV entry inh	Sm TGR block	FMDV inh	LASV entry inh	RE007 growth inh
Cc1ccc(-n2nc(CO)c(C(=O)NC(C)c3ccccc3)n2)cc1C (configuration not stated)	/	-4%[46.1 µM]	0%	?	?	/
Cc1ccc(Sc2ncnc3onc(C)c23)cc1	-16%	?	-23%	18µM*	-4%	?
COc1ccc(NC(=O)C2CCN(c3ccc(Sc4ccc(C)cc4)nn3)CC2)cc1	/	0%[46.1 µM]	9%	11%	10%[46.1 µM]	/
COc1ccccc1CNc1nc(-c2ccco2)nn1S(=O)(=O)c1ccc2ccccc2c1	/	2%[46.1 µM]	?	50%	20%[46.1 µM]	/
COc1ccc(NC2=C(Cl)C(=O)N(c3ccccc3)C2=O)c(OC)c1	10%	/	5.6µM*	-22%	/	?
Brc1cccc(Nc2nc(-c3cccnc3)cs2)c1	10µM*	-14%	-21%	-27%	?	-6%
C=C1C2=CC(=O)OC(c3ccoc3)[C@]2(C)CCC1[C@]1(C)C=CC(=O)C(C)(C)C1CC(=O)OC (some centres not stated)	/	/	/	-19%	/	/
S=C(NCc1cccnc1)Nc1ccc(Cl)cc1	-9%	-19%	40µM*	24%	-4%	-10%
Cc1ccc(Cl)cc1N1CCN(CCNC(=O)Nc2ccccc2Cl)CC1	/	6%[46.1 µM]	4%	0%	-10%[46.1 µM]	/
CCCCC(=O)NC(c1ccco1)c1cc(Cl)c2cccnc2c1O (configuration not stated)	8.9µM*	?	0%	-19%	?	?
O=C(O)c1cc(-c2ccco2)[nH]n1	9%	-2%	50µM*	4%	-6%	-4%
O=C(CSc1nnc(-c2ccc(Br)o2)n1Cc1ccccc1)c1ccccc1F	-16%	-18%	35µM*	-13%	?	-11%
CCOC(=O)C1=C(C)NC(C)=C(C(=O)OCC)C1c1cccc([N+](=O)[O-])c1	/	/	/	?	/	8%
COc1cc(C(CC2=CCCCC2)NC(=O)C(F)(F)F)cc(OC)c1OC (configuration not stated)	/	1%[14.2 µM]	/	/	/	/
COc1ccc(NC(=O)N2CCCC(c3nc(-c4ccc(C(C)C)cc4)no3)C2)cc1 (configuration not stated)	10µM*	-26%	-3%	?	2%	0%
COC(=O)c1ccc(OCC(O)CN2CCN(C(=O)c3ccco3)CC2)cc1 (configuration not stated)	16%	/	-13%	2%	/	2%
CCn1c(/N=C/c2ccccc2NS(=O)(=O)c2ccc(C)cc2)nc2ccccc21	31%	?	2%	3%	11µM*	-23%
CCCc1nn2c(=O)cc(COC(=O)c3ccc(NC(=O)CCc4ccccc4)cc3)nc2s1	/	/	0%	-8%	0%[46.1 µM]	/
CCn1nnc2cc(C(=O)Nc3ccc(Br)cc3F)ccc21	/	/	2%	21%	?	/
C[C@@]12C(=O)Nc3cc(Cl)ccc3C(=O)N1[C@H]1c3cc(Br)ccc3OC[C@@H]1[C@@H]2c1ccccc1	10µM*	/	-1%	-11%	/	8%
COc1ccccc1OCC(=O)O	20%	4%	5%	0%	15%	-4%
Cc1ccc(CC(=O)Nc2nc3ccccc3s2)cc1	-16%	?	9%	27%	?	5%
C=CCC1(CC=C)CCCN1C(=O)c1cc(COc2cccc(OC)c2)on1	14µM*	/	-8%	-24%	/	-6%
C=C[C@]1(C)C=C2CCC3[C@](C)(CCC[C@@]3(C)C(=O)O)C2CC1 (some centres not stated)	2.2µM*	/	-3%	-18%	/	-27%
COc1ccc(C(=O)Nc2ccccc2C(=O)N/N=C/c2ccccn2)cc1OC	?	?	-10%	?	10µM*	?
SMILES	HCV inh	MARV entry inh	Sm TGR block	FMDV inh	LASV entry inh	RE007 growth inh
CCCCN(C(=O)/C=C/c1ccco1)c1c(N)n(CCC)c(=O)[nH]c1=O	1%	-2%	?	-2%	-10%	-5%
CN(CCc1ccccn1)C(=O)Nc1ccc(Cl)cc1	-15%	12%	-1%	51%	7%	-11%
CCOC(=O)CN1C(=O)[C@]2(OC[C@@H]3Cc4ccccc4[C@H]3C=C2C)c2ccccc21	/	-22%[14.2 µM]	/	/	/	/
COCCn1c(C)cc(C(=O)COc2nc3ccccc3nc2C)c1C	?	?	-1%	-29%	-28%	4%
COc1ccc2nc(N3C(=O)C(O)=C(C(=O)c4ccco4)C3c3ccc(C)o3)sc2c1 (configuration not stated)	-4%	0%[46.1 µM]	32µM*	-2%	8%	-16%
Cc1cc2c(cc1NS(=O)(=O)c1ccc(NC(=O)CC(C)C)cc1)n(C)c(=O)c(=O)n2C	/	/	-4%	-27%	-21%[46.1 µM]	/
CCCCCn1c(N)c(-c2nc3ccccc3s2)c2c([N+](=O)[O-])nn(CC)c(=O)c21	11µM*	2.9µM*	-16%	7%	11%	6%
O=C(CSc1nc(-c2cccs2)cc(C(F)(F)F)n1)Nc1cc(OCC(F)(F)C(F)F)cc([N+](=O)[O-])c1	3.5µM*	?	-3%	?	?	17%
O=[N+]([O-])C(=C1Nc2ccccc2N1)/C(Cl)=C(/Cl)Br	-1%	-8%	6.3µM*	-8%	19%	25%
Cn1nnnc1Sc1ncnc2scc(-c3cccc(C(F)(F)F)c3)c12	/	/	/	22µM*	/	/
CC(O)(COc1ccccc1)c1ccc2c(c1)CN(C/C=C/c1ccco1)CCO2 (configuration not stated)	/	/	/	-5%	/	/
Cc1cc(O)c(C(c2ccc(Cl)cc2)N2CCN(c3ccccc3)CC2)c(=O)n1Cc1ccco1 (configuration not stated)	/	/	5µM*	-4%	0%[46.1 µM]	/
COc1cc(/C=C/C(=O)OCC(=O)c2c(N)n(C)c(=O)n(C)c2=O)ccc1O	-17%	-10%[46.1 µM]	/	-9%	-4%[46.1 µM]	2%
O=C(NC(=S)N1CCCC1)c1ccccc1F	16%	-3%	-1%	-9%	-4%	3%
Cc1occc1C(=O)N/N=C/c1ccc(-c2ccccc2)cc1	-18%	?	0%	-2%	7.9µM*	?
COc1ccc2cc(CO)c(Cl)nc2c1	-4%	6%	-2%	1%	0%	0%
COc1ccc(-c2nc(CCNC(=O)c3cccs3)cs2)cc1OC	/	/	-2%	?	?	/
CN(C)C(CNC(=O)c1cccc(S(=O)(=O)N(C)C)c1)c1ccccc1 (configuration not stated)	15%	15%	-11%	3%	?	8%
CCOc1ccc(C(C)=O)cc1COc1cccnc1[N+](=O)[O-]	?	?	35µM*	6%	?	-17%
